Sfp PPTase inh: Sfp phosphopantetheinyl transferase inhibition; Q9F4F7; hit rate 3.5% among 310,000; Biochemical Sfp PPTase activity, qHTS; Potency, µM, for inactives: largest response in the series, negative = inhibition, usual class: inhibitors; AID 1490;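 note: the enzyme is Sfp with the accession as filed and its product quenches rhodamine fluorescence; 0% = enzyme reaction without inhibitor and -100% = no enzyme wells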
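Step 1, compound plus 15 nM Sfp-PPTase, 15 min, room temperature. Step 2, add rhodamine-CoA (5 uM) and BHQ-2-YbbR (12.5 uM). Step 3, read 525/598 nm fluorescence at 0 and 30 min.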
G9a block: blocks human histone lysine methyltransferase G9a; hit rate 8.8% among 350,000; Potency, µM (series often up to 102 µM), without a hit: at the top dose activity, negative = inhibition, actives largely listed as inhibitors; G9a H3K9 monomethylation, AlphaScreen, 2 h; Q96KQ7; note: % is set by controls: 0 for no effect and ±100 for the full control effect; nearly all actives have a fitted effect of over 75% in size
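Using a bead-based AlphaScreen, monomethylated H3K9 product from 2 h room-temperature reactions (G9a 20 nM, peptide 500 nM, SAM 20 uM) was detected with 0.5 ug/mL rabbit anti-H3K9me1 antibody.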
HP1b chromo inh: blocks HP1-beta chromodomain binding to methylated histone tails; P83916; AlphaScreen HP1-beta / biotin-H3K9me3 peptide binding; Potency, µM (top dose mostly 114 µM), inactives show top-dose activity change, negative = inhibition, hits mostly inhibitors; hit rate 0.56% among 390,000; note: nearly all actives have a fitted effect of over 70% in size
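AlphaScreen: HP1-beta (50 nM) preformed 30 min with biotin-H3(1-18)K9me3 peptide (50 nM) in PBS pH 7.4, 0.01% Tween-20. Compound added for 30 min at RT, then streptavidin donor/nickel chelate acceptor beads (10 ug/mL) for 30 min.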
BAZ2B block: BAZ2B (human) inhibition; Q9UIF8; AlphaScreen BAZ2B-H3K14Ac peptide displacement; Potency, µM (doses to about 114 µM), for the others: at the top dose activity change, negative = inhibition, most hits filed as inhibitors; hit rate 4.4% among 360,000; AID 504333; note: % is set by controls: 0 for no effect and ±100 for the full control effect; nearly all actives have a fitted effect of over 60% in size
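Inhibition is scored as reduced AlphaScreen emission. The BAZ2B/b-H3(5-23)K14Ac complex (50 nM each) in PBS pH 7.4, 0.01% Tween-20 meets compound (up to 110 uM) for 30 min at RT before bead addition.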
JMJD2A Tudor inh: blocks the human JMJD2A Tudor domain | O75164 | AlphaScreen JMJD2A-Tudor / H3K4me3 peptide binding | Potency, µM (highest dose often 114 µM), without a hit: at the top dose activity change, negative = inhibition, most hits filed as inhibitors | hit rate 4.4% among 390,000 | AID 504339; note: % is set by controls: 0 for no effect and ±100 for the full control effect; nearly all actives have a fitted effect of over 50% in size
PLK1 PBD inh: inhibitors of human PLK1 polo-box domain binding; hit rate 2.8% among 360,000; Potency, µM, inactives show max response, negative = inhibition, actives largely listed as inhibitors; AID 720504; P53350; Plk1 PBD binding of FITC phosphopeptide, fluorescence polarization; note: series mostly up to about 57 µM; % is set by controls: 0 for no effect and ±100 for the full control effect; nearly all actives have a fitted effect of over 65% in size
Target sequence (P53350 whole entry, looked up, the tested form may be a part): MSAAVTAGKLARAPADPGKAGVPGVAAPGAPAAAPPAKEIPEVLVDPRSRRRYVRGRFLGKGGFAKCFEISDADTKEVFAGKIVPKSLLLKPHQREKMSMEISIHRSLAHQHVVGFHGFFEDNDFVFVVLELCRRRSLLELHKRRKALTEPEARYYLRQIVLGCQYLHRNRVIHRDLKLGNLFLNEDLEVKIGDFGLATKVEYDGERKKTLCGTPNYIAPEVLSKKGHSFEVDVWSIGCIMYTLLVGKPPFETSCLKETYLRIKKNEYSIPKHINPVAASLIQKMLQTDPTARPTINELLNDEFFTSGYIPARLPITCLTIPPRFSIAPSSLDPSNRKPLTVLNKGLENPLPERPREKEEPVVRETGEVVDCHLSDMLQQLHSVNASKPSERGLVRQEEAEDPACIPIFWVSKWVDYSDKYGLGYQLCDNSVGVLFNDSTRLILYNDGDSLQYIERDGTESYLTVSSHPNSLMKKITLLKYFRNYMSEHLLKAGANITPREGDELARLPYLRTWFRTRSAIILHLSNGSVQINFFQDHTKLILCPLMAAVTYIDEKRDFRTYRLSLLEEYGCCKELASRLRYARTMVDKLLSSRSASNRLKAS
Active calls of the source: *; ? = inconclusive; · = no result shown; ! = not confirmed by another sample; [ ] = remark or other dose. Shown are actives, neighbours in structure and some others; about 12% of the full set was active somewhere. Calls come from the whole dose curve; as a rule, active = well fitted curve in the direction sought with a large enough effect; inconclusive = small, poorly fitted or top-dose-only effect, or another doubt; inactive = no such curve, though single readings can be large; an effect the other way counts as inactive or inconclusive. Potency is the fitted concentration of half-maximal effect.

SMILES | Sfp PPTase inh | G9a block | HP1b chromo inh | BAZ2B block | JMJD2A Tudor inh | PLK1 PBD inh
CC(=O)Oc1cc(C(F)(F)F)ccc1C(=O)O | 19% | -38%[5.15 µM] | · | · | · | ·
CCn1c(SCC(=O)NCc2ccc3c(c2)OCO3)nnc1-c1ccncc1 | 7% | -50% | 30% | -12% | -12% | 4%
Cc1ccc(C(=O)N/C(=C/c2ccco2)C(=O)NCCCn2ccnc2)cc1 | 4% | ? | 5% | 32µM* | -7% | 5%
Cc1cc(O)c(/C=N/Nc2ccc(Cl)cc2)c(=O)o1 | 79µM* | 8.9µM* | -14% | 2%[57.1 µM] | ? | -6%
Cc1ccc2nc(Nc3ccc(Cl)cc3)c3nncn3c2c1 | -3% | 6% | 40% | -1% | -11% | -3%
C=CCn1c(SCC(=O)Nc2cc(C)ccc2OC)nnc1-c1ccco1 | 18% | 11% | 27% | -2% | -10% | -7%
CSc1nc(N)c2cn[nH]c2n1 | · | · | 28% | · | 2% | 1%
COc1ccc(-c2cc(C(F)F)nc(-n3nc(C)cc3C)n2)cc1 | 50µM* | 2%[12.7 µM] | 48% | -1% | 2% | -5%
CCOc1ccc(CNC(=O)CS(=O)(=O)c2cccc3nsnc23)cc1 | · | 6%[59 µM] | 11%[57 µM] | -5% | -20% | ·
Cc1ccc(NC(=O)Cn2c(=O)n(CCCS(=O)(=O)C3CCCCC3)c(=O)c3ccccc32)cc1F | · | -3%[59 µM] | 26% | 1% | 10% | ·
O=[N+]([O-])c1cccc(C(=S)N2CCN(c3ccccc3)CC2)c1 | 32µM* | 8.9µM* | ? | ? | -30%[57.1 µM] | 12µM*
CN1CCCC2(CCN(C(=O)c3cc(C(F)(F)F)cc(C(F)(F)F)c3)CC2)C1 | 4% | -6%[12.7 µM] | · | · | · | ·
N#C/C(=C\c1cccs1)C(=O)N1CCOCC1 | 18% | 17%[59 µM] | 15% | -5% | -4% | -2%
CCCCC(CC)CN1C(=O)/C(=C/c2ccncc2)SC1=S (centres undefined) | -14% | · | ? | ? | 28µM* | 2%
CSCCC(NC(=O)c1cc(CC(C)C)oc1C)C(=O)O (centres undefined) | -2% | -10%[59 µM] | 65% | -6% | -9% | -8%
Cc1ccc(-c2nc(SCCOc3ccccc3C)n3[nH]c(=O)cc3n2)cc1 | · | 68%[59 µM] | 52% | 8% | -25% | ·
CC1=CC(C)(C)N2C(=O)C3(NCCc4c3[nH]c3ccccc43)c3cc(C)cc1c32 (centres undefined) | -11% | ? | -2% | 56µM* | -16%[11.4 µM] | -15%
CCN(c1ccccc1)S(=O)(=O)c1ccc2[nH]cc(C(=O)NCc3ccc(C)cc3)c(=O)c2c1 | · | -14%[59 µM] | 13% | -12% | 56µM* | ·
COc1cc(C(C)=O)ccc1OCCCN1CCC(Cc2ccccc2)CC1 | -10% | 35µM* | ? | 56µM* | ? | -8%
COc1ccc(Cl)cc1S(=O)(=O)Nc1ccc2c(c1)n(C)c(=O)n2C | 14% | 10% | -21% | -38% | -17% | -12%
CCOc1ccc(C(=O)NNC(=O)CCNC(=O)c2ccco2)cc1OC | · | -7% | 17% | 10% | -4% | 1%
CCOC(=O)c1ccc(N2C(=O)c3n[nH]c(-c4ccco4)c3C2c2ccc(C)cc2)cc1 (centres undefined) | · | 11µM* | -28% | · | ? | ·
O=C(N/N=C/c1cc(Cl)cc([N+](=O)[O-])c1O)c1ccc2c(c1)OCO2 | 22% | ? | -4% | 35µM* | 79µM* | -14%
Cc1ccc(C(=O)N/C(=C\c2ccco2)C(=O)NCCCn2ccnc2)cc1 | 2% | -8%[59 µM] | 20% | 7.9µM* | 22µM* | -9%
Cn1c(=O)c2c(SCC(=O)N3CCc4ccccc43)nc(-c3ccccc3Cl)nc2n(C)c1=O | · | ? | 7%[57 µM] | 6% | -15% | ·
SMILES | Sfp PPTase inh | G9a block | HP1b chromo inh | BAZ2B block | JMJD2A Tudor inh | PLK1 PBD inh
CCOc1ccc2c(c1)c(N=Nc1cccc(C(=O)O)c1)c(O)n2C | -4% | ? | -21% | ? | ? | -11%
Cc1noc(C)c1NC(=O)Nc1ccc2c(c1)C(=O)N([C@H](C)CO)C[C@H](C)[C@@H](CN(C)C(=O)NC1CCCCC1)O2 | · | · | 63% | · | -14% | -20%
CC(=O)Nc1ccc(C(C#N)=Cc2ccc(N(C)CCC#N)cc2)cc1 | · | · | · | · | · | 6%
CC/C=C\C/C=C\C/C=C\C/C=C\C/C=C\C/C=C\CCC(=O)NCC(=O)O | -11% | · | · | · | · | ·
CN(C)c1cccc2c1c(NS(=O)(=O)c1cn(C)cn1)nn2C | 32µM* | 8.9µM* | 51% | -19% | 0% | -16%
Cc1ccc(OCc2n[nH]c(=S)n2N)cc1C | ? | ? | 22% | -19% | ? | -7%
c1ccc2oc(-c3csc(NCC4CCCO4)n3)cc2c1 (centres undefined) | -17% | 40µM* | ? | ? | ? | -25%
COc1cnc(-c2ccccn2)[nH]c1=O | 10µM* | 34% | 31% | 1.3µM* | 40µM* | -16%
CCCOc1ccc(N2C(=O)CC(N3CCN(c4nc5ccccc5s4)CC3)C2=O)cc1 (centres undefined) | 4% | 45µM* | 44% | 28% | -9% | -8%
CCCC(c1nnnn1C(C)(C)CC)N1CCN(C(=O)c2ccco2)CC1 (centres undefined) | -12% | 89µM* | 6% | -8% | -28% | -7%
CN1CCN(C(c2ccccn2)c2cc(Cl)c3cccnc3c2O)CC1 (centres undefined) | 32µM* | ? | 11µM* | 11µM* | 18µM* | 9.5µM*
O=C(Nc1ccc(N2CCOCC2)c(Cl)c1)c1ncn[nH]1 | -11% | -11%[59 µM] | 28% | 18µM* | 56µM* | -3%
Cc1ccc(Nc2ccc3cc(S(=O)(=O)N4CCC(C)CC4)ccc3n2)c(Cl)c1 | · | 16µM* | 55% | -7% | 20% | ·
CN1CCN(C(=O)C2Cc3c(-c4cccc(F)c4)ccnc3O2)CC1 (centres undefined) | · | · | · | · | · | -2%
C=C(C)CC1N(c2cccc(OC)c2)C(=O)C2C(C(=O)O)C3C=CC21O3 (centres undefined) | 13% | 1% | 17% | 3% | -23% | 27µM*
COc1cc(-c2noc(CCC(=O)Nc3cccnc3)n2)cc(OC)c1OC | ? | 35µM* | 23% | 11% | -11% | 0%
C[C@]12CCC3C(CC=C4C[C@@H](O)CC[C@@]43C)C1CCC2[C@]1(C)CCC(=O)O1 (some centres undefined) | 26% | ? | ? | 56µM* | ? | -3%
CC1CCc2cc(F)ccc2N1C(=O)c1cc2nc(-c3ccco3)cc(C(F)(F)F)n2n1 (centres undefined) | -9% | 50µM* | 26% | 3% | 2% | -6%
Cc1ccc(S(=O)(=O)NC2CCCCCCC2)cc1 | 1% | · | 42% | -3% | -2% | -13%
COc1ccc(-c2nc(S(=O)(=O)c3ccc(C)cc3)c(NCc3ccccc3)o2)cc1 | · | 11µM* | 16% | -27% | ? | ·
Cc1ccc(C(=O)OCC(=O)N(CC(C)C)c2c(N)n(Cc3ccccc3)c(=O)[nH]c2=O)s1 | 7% | 79µM* | 23% | -6% | -4% | 0%
